Compound activity deposited in PubChem by National Center for Advancing Translational Sciences (NCATS).
This is a sample that favours compounds with a hit; in the whole collection about 19% have one here.
DT40 TDP1 CPT: qHTS for Inhibitors of human tyrosyl-DNA phosphodiesterase 1 (TDP1): qHTS in cells in presence of CPT | 12% of 420,000 active | chicken DT40 Tdp1-/-;hTDP1 cells + 20 nM CPT, ATP luminescence, 48 h | Potency, µM (titrated, usually from 46.2 µM), most hits filed as inhibitors | AID 686979, 2013; note: nearly all actives have a fitted effect of over 55% in size
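Chicken DT40 Tdp1-/- cells complemented with human TDP1, 400 cells/well, exposed to compounds plus 20 nM camptothecin for at least 48 h at 37 C; viability read as ATP content by CellTiter-Glo luminescence.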
HT1080-NT tox: qHTS for induction of synthetic lethality in tumor cells producing 2HG: qHTS for the HT-1080-NT fibrosarcoma cell line; HT-1080-NT fibrosarcoma viability, CellTiter-Glo ATP luminescence, 48 h; Potency, µM (doses to about 46.1 µM), hits mostly cytotoxic; 1.6% of 360,000 active; AID 686970, 2013;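 note: NT is the 2HG producing partner of a matched IDH1 knockdown line; nearly all actives have a fitted effect of over 55% in size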
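Luminescent CellTiter-Glo readout after 48 hours of compound exposure at 37 degrees C defined viability of HT-1080-NT cells. Activity was normalized to DMSO wells and cell-free media wells; concentration-response curves were fitted and assigned curve classes.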
HT1080 IDH1KD tx: qHTS for induction of synthetic lethality in tumor cells producing 2HG: qHTS for the HT-1080-IDH1KD cell line | 2% of 360,000 active | HT-1080 IDH1 knockdown viability, ATP luminescence, 48 h | Potency, µM (top dose mostly 46.1 µM), usual class: cytotoxic | AID 686971, 2013
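In this qHTS, HT-1080 cells depleted of IDH1 are exposed for 48 h at 37 °C to compound titrations. Toxicity is scored from CellTiter-Glo luminescence, with DMSO as full viability and medium alone as none.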
TDP1 cell noCPT: qHTS for Inhibitors of human tyrosyl-DNA phosphodiesterase 1 (TDP1): qHTS in cells in absence of CPT | DT40 Tdp1-/- hTDP1 cells, no CPT, ATP luminescence, 48 h | Potency, µM (titrated, usually from 46.2 µM), usual class: inhibitors | 15% of 420,000 active | AID 686978, 2013; note: nearly all actives have a fitted effect of over 55% in size
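Luminescent ATP content (CellTiter-Glo) served as the growth readout. Knockout chicken DT40 cells expressing human TDP1 were exposed to compounds without camptothecin for a minimum 48 hr at 37 °C.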
IL-1B inflam inh: qHTS for Inhibitors of Inflammasome Signaling: IL-1-beta AlphaLISA Primary Screen. THP-1 LPS/ATP IL-1B secretion, AlphaLISA, 16 h; hits give low values. activity change, % at 57.5 µM. 4.7% of 360,000 active. AID 743279, 2014; in the data active = activity change below about -50%; inconclusive = mostly about -30% to -49%
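THP-1 cells pretreated 1 hr with compounds (up to 57.5 uM final), then stimulated with LPS (250 ng/mL final) plus ATP (1.25 mM final); secreted IL-1B measured by AlphaLISA after 16 hr, decreased signal indicating inhibition.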
Numbers stand for hits; - = inactive; ? = inconclusive; . = no result shown; [ ] = another dose, or the depositor's remark. Unless noted, calls come from the whole dose curve; as a rule, active = well fitted curve in the direction sought with a large enough effect; inconclusive = small, poorly fitted or top-dose-only effect, or another doubt; inactive = no such curve, though single readings can be large; an effect the other way counts as inactive or inconclusive.

SMILES	DT40 TDP1 CPT	HT1080-NT tox	HT1080 IDH1KD tx	TDP1 cell noCPT	IL-1B inflam inh
CS(=O)(=O)Nc1ccccc1C(=O)NCCSc1ccc(Cl)cc1	?	?	-	?	-
Cc1ccc(S(=O)(=O)C2(C(=O)NCc3ccc4c(c3)OCO4)CC2)cc1	?	-	-	18µM	-
CCOC(=O)[C@H]1[C@H]2COc3ccc(Cl)cc3[C@@H]2N2C(=O)c3ccc(F)cc3NC(=O)[C@@]12C	?	-	-	?	?
COC(=O)c1c(-c2ccccc2)c(-c2ccccc2)nn(C)c1=O	?	-	-	?	-
CC(C)S(=O)(=O)c1csc(NC(=O)Nc2cc(Cl)ccc2Cl)c1Cl	16µM	-	-	?	-101
O=C(COC(=O)c1nc(Cl)ccc1Cl)c1ccccc1Cl	-	-	-	-	-
N#Cc1ccccc1NC(=O)C1CC(=O)N(c2ccc3c4c(cccc24)CC3)C1 (stereo not given)	-	-	-	-	-
Cc1ccccc1N1CC(C(=O)N2CCCCCC2)CC1=O (stereo not given)	-	-	-	-	-
COc1cc(Cl)c(NC(=O)c2cc(S(=O)(=O)N3CCOCC3)cn2C)c(OC)c1	-	.	.	-	.
COCCn1c(CN(C)Cc2ccccc2)nc2c1c(=O)n(C)c(=O)n2C	?	-	-	?	-
Cc1ccc(Cn2c(N)nc3ccccc32)cc1	18.4µM	-	-	9.2µM	-
CCOC(=O)Cc1csc(NC(=O)NC2(C(F)(F)F)Oc3cc(Cl)c(Cl)cc3O2)n1	23µM	?	-	?	-
O=C1c2ccccc2CC[C@H]1CNCCc1ccc(O)cc1	13.3µM	.	.	13.3µM	.
CCOc1ccccc1NC(=O)c1ccc2[nH]c(C)c(C)c2c1	?	?	?	26µM	-
CC1=CC2=NC(=O)CC(C)(C(=O)N(CC(=O)NC3CCCC3)Cc3ccccc3)N2C=C1 (stereo not given)	-	-	-	-	-
CC(=O)Nc1ccc(NC(=O)CSc2ncc(C(=O)Nc3ccccc3)c(=O)n2C)cc1	21µM	?	15µM	21µM	-
Cc1ccc2nc3n(c(=O)c2c1)-c1ncccc1C(=O)NC3Cc1ccc(O)cc1 (stereo not given)	-	-	-	-	-
COC(=O)C[C@@H]1OC[C@H](C(C)C)N1S(=O)(=O)c1ccc(C)cc1	-	-	-	?	-
NC(=O)c1ccsc1NC(=O)COC(=O)/C=C/c1ccccc1	?	-	-	18.4µM	-
C(=C\c1nc2ccccc2s1)/c1ccc2c(c1)OCO2	?	.	.	11.2µM	.
Cc1nn(C)c(C)c1S(=O)(=O)N1CCC(C(=O)NCCC2=CCCCC2)CC1	18µM	-	-	?	-
CS(=O)(=O)Nc1ccc(S(=O)(=O)N2CCCC2)cc1	-	-	-	-	-
COc1ccccc1-c1nnc(NC(=O)c2ccccc2F)o1	?	-	-	?	-
COc1ccccc1-c1oc2ccccc2c1C#CC1(N)CCCCC1	16µM	-	-	15µM	?
COc1ccccc1C(=O)NCCC(=O)N1CCN(C(C)=O)CC1	-	-	-	-	-
CNS(=O)(=O)c1ccc(Oc2ccc(S(=O)(=O)NC)cc2)cc1	15µM	-	-	?	-
CC(=O)c1cccc(-c2ccnc3c2CC(C(=O)NC(C)C)O3)c1 (stereo not given)	-	-	-	-	-
CN1CCCN(Cc2ccccc2Br)CC1	-	-	-	-	-
Cc1oc2cc3oc(=O)c(CCC(=O)NC4CC4)c(C)c3cc2c1C	5.8µM	-	-	9.2µM	-
CC(=O)Nc1ccc(N2CCOCC2)c([N+](=O)[O-])c1	-	?	-	-	-
